RGS4-Gao reg – modulates binding of RGS4 to human Galphao. actives 0.33% (n = 220,000). AID 1415. P09471. Multiplexed bead flow cytometry; actives lie on both sides. binding response (% of control), % at 10 µM; in the data active means binding response below about 49% or above about 150%; inactive means in between;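 further: fluorescent Galphao activated with aluminum fluoride binding bead-coupled RGS4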
Target sequence (P09471 whole entry, looked up): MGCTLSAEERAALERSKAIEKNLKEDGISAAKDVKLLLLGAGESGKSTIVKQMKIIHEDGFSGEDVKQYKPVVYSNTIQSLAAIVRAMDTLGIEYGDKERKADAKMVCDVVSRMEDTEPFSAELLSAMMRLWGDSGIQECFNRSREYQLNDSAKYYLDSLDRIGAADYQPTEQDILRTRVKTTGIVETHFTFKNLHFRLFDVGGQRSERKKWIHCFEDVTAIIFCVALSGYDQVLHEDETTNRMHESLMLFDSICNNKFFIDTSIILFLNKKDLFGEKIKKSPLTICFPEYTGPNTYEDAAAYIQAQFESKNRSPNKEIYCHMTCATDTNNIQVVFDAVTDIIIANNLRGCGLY
RGS16-Gao – RGS16-Galphao interaction regulator (human). O15492+P09471. bead-based flow cytometry RGS16-Galphao binding, fluorescence; actives lie on both sides. binding response (% of control), % at 10 µM. actives 0.38% (n = 220,000). AID 1441;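 further: Galphao activated by GDP with aluminum fluoride before binding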
GSH bead fluor – GSH bead compound fluorescence profile. AID 1776. actives 0.25% (n = 190,000). GSH beads flow cytometry, compound fluorescence 488/530 nm; stronger effect = higher value. fluorescence (KMESF) at 10 µM; in the data active means fluorescence above about 89;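 further: glutathione beads carrying GST-tagged Bcl family fusion proteins plus one bare bead set; values are compound well signal with DMSO vehicle wells as background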
Avidin fluor – avidin bead compound fluorescence profile; actives 0.38% (n = 220,000); fluorescence (KMESF) at 10 µM; AID 1775; Avidin beads, compound fluorescence 488/530 nm, flow cytometry; stronger effect = higher value; in the data active means fluorescence above about 47
RGS7-Gao – regulators of human RGS7-Galphao interaction; Multiplexed bead flow cytometry, RGS7-Galphao binding; actives lie on both sides; binding response (% of control), % at 10 µM; actives 0.35% (n = 220,000); AID 1439; in the data active means binding response below about 49% or above about 150%; inconclusive means no clear call, values can overlap the other calls; inactive means in between;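 further: fluorescent Galphao held in activated GDP-AlF4 state binding bead-coupled RGS7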
RGS8-Gao reg – modulates binding of RGS8 to human Galphao | actives 0.34% (n = 220,000) | P09471 | response (percent of control binding), % at 10 µM | multiplexed bead flow cytometry; actives lie on both sides; in the data active means response below about 60% or above about 140%; inactive means in between;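 further: Galphao activated as the GDP aluminium fluoride complex binding bead-coupled RGS8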
RGS-Gao – RGS4-Galphao interaction regulator (human). shares compounds with RGS16-Gao. AID 1504. RGS4–Galpha-o binding response, % at 10 µM. actives 99% (n = 1,600). multiplexed bead flow cytometry, RGS–Galpha-o binding;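 further: fluorescently labeled Galpha-o bound to GDP with aluminium fluoride binding biotinylated RGS beads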
Biotin-avidin – counter-screen: compounds disrupting biotin binding to avidin beads | shares compounds with RGS16-Gao | streptavidin beads, fluorescein-biotin binding, flow cytometry | inhibition, % at 10 µM | 1,700 tested, under 10 active | AID 1783;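 active means inhibition above 50%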;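 further: median green fluorescence of gated singlet beads compared with DMSO control wells; 0% = DMSO wells and 100% = complete loss of bead fluorescence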
RGS8-Gao single – RGS8-Galphao interaction regulation, single point confirmation | shares compounds with RGS16-Gao | bead-based flow cytometry RGS8-Galphao binding, fluorescence; actives lie on both sides | binding response (% of control), % at 10 µM | actives 3% (n = 1,700) | AID 1836; in the data active means binding response below about 72% or above about 130%; inactive means in between;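 further: Galphao activated as GDP AlF4 complex before binding bead RGS8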
RGS7-Gao confirm – RGS7-Galphao interaction regulation, single point confirmation. shares compounds with RGS16-Gao. bead-based flow cytometry RGS7-Galphao binding; actives lie on both sides. response (percent of control binding), % at 10 µM. actives 7.8% (n = 1,700); in the data active means response below about 75% or above about 130%; inactive means in between;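 further: fluorescent Galphao activated with GDP and aluminum fluoride binding bead-coupled RGS7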
RGS16-Gao single – confirmation of regulators of human RGS16-Galphao interaction; shares compounds with RGS16-Gao; bead-based flow cytometry, RGS16-Galphao binding; actives lie on both sides; response (% of control binding), % at 10 µM; actives 4% (n = 1,700); AID 1838; in the data active means response below about 74% or above about 130%; inactive means in between;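 further: Galphao activated as the GDP aluminium fluoride complex binding bead-coupled RGS16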
RGS4-Gao confirm – RGS4-Galphao interaction regulation, single point confirmation | shares compounds with RGS16-Gao | RGS4-Galphao binding, multiplexed bead flow cytometry; actives lie on both sides | binding response (% of control), % at 10 µM | actives 4% (n = 1,700) | AID 1840; in the data active means binding response below about 74% or above about 130%; inactive means in between
RGS19-Gao conf – confirmation of regulators of human RGS19-Galphao interaction; AID 1841; bead-based flow cytometry RGS19-Galphao binding; actives lie on both sides; shares compounds with RGS16-Gao; actives 5% (n = 1,700); response (percent of control binding), % at 10 µM; in the data active means response below about 50% or above about 160%; inactive means in between;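 further: 100% = no compound control and 0% = blank background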
Starred values were filed as active, the others as inactive; ? = inconclusive; nt = no result shown; [ ] = dose if it differs, or a comment. Hits are enriched below; roughly 1.2% of the tested compounds scored in any of these assays. Unless noted, how the calls were made is not given here.

SMILES	RGS4-Gao reg	RGS16-Gao	GSH bead fluor	Avidin fluor	RGS7-Gao	RGS8-Gao reg	Biotin-avidin	RGS8-Gao single	RGS7-Gao confirm	RGS16-Gao single	RGS4-Gao confirm	RGS19-Gao conf	others
COc1ccccc1OCCCOc1ccc(C)cc1Br	102.0	114.1	16	3	102.0	106.1	nt	nt	nt	nt	nt	nt
CN=c1scc(C)n1/N=C/c1ccc(O)c(O)c1O	64.0	29.8	8	6	52.8	47.9*	-1.5	70.8*	56.6*	64.3*	77.5	28.7*	RGS-Gao=64.0*
Cc1ccc(NC(=O)c2ccc(=O)[nH]c2)cc1S(=O)(=O)N1CCCCC1	96.7	96.0	nt	nt	?	100.4	nt	nt	nt	nt	nt	nt
O=C(OCc1ccc(Cl)cc1)c1cnccn1	102.0	98.3	11	7	98.5	103.2	nt	nt	nt	nt	nt	nt
CC(C)C(=O)n1nc(-c2cccnc2)nc1NCc1cccs1	105.5	109.7	10	23	105.1	105.7	nt	nt	nt	nt	nt	nt
COc1cccc(-n2cnc3c(sc4nc(N5CCOCC5)c5c(c43)CCCC5)c2=O)c1	93.5	97.8	61	23	98.1	97.8	nt	nt	nt	nt	nt	nt
Cc1oc2c(O)c(O)ccc2c(=O)c1-c1ccccc1	91.7	89.1	nt	8	?	93.7	nt	nt	nt	nt	nt	nt
Cn1c(NCc2cc(Br)ccc2O)nc2ccccc21	118.5	291.0	6	7	116.0	141.0*[activator]	-2.5	95.2	72.4*	84.6	85.3	80.4	RGS-Gao=118.5*
CCCCC(=O)OCC(=O)Nc1cccc(S(=O)(=O)NC2=NCCCCC2)c1	97.7	94.1	11	12	101.3	99.6	nt	nt	nt	nt	nt	nt
COc1ccc(OC)c(/C(O)=C/C(=O)C(=O)Nc2cc(C)ccc2OC)c1	48.8*	709.8	29	-1	67.9	81.9	0.1	88.9	75.5*	86.7	83.7	127.0
Cc1ccc(CN(c2ccc(C(=O)Nc3cccnc3)cc2)S(C)(=O)=O)cc1	-2.8*	4.8*	10	4	15.6*	31.8*	-2.6	101.2	103.8	102.6	101.7	102.8
Nc1ccc(S(=O)(=O)Nc2nccc(/C=C/c3ccc(Cl)cc3Cl)n2)cc1	106.7	106.2	nt	4	?	103.9	nt	nt	nt	nt	nt	nt
Cn1c(=O)c2c(=O)cc(N)[nH]c2n(C)c1=O	97.2	99.8	nt	7	?	77.3	0.3	100.4	102.8	100.6	102.4	99.4
CC(=O)c1ccc(-n2c(SCC(=O)c3c[nH]c4ccccc34)nc3ccccc3c2=O)cc1	179.3*[activator]	444.0	12	2389*	184.2*[activator]	113.0	2.4	108.3	110.1	105.6	105.8	97.3
Cc1ccc(CSc2nccc(-c3c(C)nc4ccccn34)n2)cc1	100	100	nt	6	?	101	nt	nt	nt	nt	nt	nt
Oc1oc(-c2ccc(Br)cc2)nc1C=Nc1ccc(Br)cn1	134.0	160.9	13	22	137.7	146.3*[activator]	0.1	102.6	93.5	100.2	94.0	107.5	RGS-Gao=134.0*

Compound activity (PubChem)
